{"source": "PubChem BioAssay (EPA / NIEHS)", "note": "Records with an inconclusive call do not appear. Calls of active or inactive are those of the source. Rule for the calls: active = hit-call score of the fitted dose curve at least 0.9, where 1 is the maximum; inconclusive = response in the unintended direction; inactive = score below 0.9."}
{"molecular_target": "human Thromboxane A2 Receptor (TXA2), TBXA2R (gene 6915) (UniProt P21731)", "sequence (P21731 whole entry, looked up)": "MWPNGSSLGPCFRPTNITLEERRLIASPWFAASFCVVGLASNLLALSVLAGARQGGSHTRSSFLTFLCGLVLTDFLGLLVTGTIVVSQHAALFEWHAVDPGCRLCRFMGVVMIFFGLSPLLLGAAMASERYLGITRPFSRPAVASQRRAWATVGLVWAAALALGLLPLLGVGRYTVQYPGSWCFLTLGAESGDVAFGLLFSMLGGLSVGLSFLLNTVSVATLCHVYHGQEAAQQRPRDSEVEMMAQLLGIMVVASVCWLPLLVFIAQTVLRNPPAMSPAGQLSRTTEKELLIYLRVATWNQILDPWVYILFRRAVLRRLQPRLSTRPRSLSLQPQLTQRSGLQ", "experiment": "NVS_GPCR_hTXA2: NovaScreen (NVS) G Protein-Coupled Receptor Assay for human Thromboxane A2 Receptor (TXA2) (AID 2283282);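 note: actives reduce bound radioligand signal relative to DMSO baseline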", "experimental": "NVS_GPCR_hTXA2 is a biochemical, single-readout assay that uses extracted gene-proteins from Human platelets in a cell-free assay. Measurements were taken 1 hour after chemical dosing in a 96-well plate.NVS_GPCR_hTXA2 is one of one assay component(s) measured or calculated from the NVS_GPCR_hTXA2 assay. It is designed to make measurements of radioligand binding, a form of binding reporter, as detected with scintillation counting signals by Filter-based radiodetection technology.Data from the assay component NVS_GPCR_hTXA2 was analyzed into 1 assay endpoint. This assay endpoint, NVS_GPCR_hTXA2, was analyzed in the positive analysis fitting direction relative to DMSO as the negative control and baseline of activity. Using a type of binding reporter, loss-of-signal activity can be used to understand changes in the binding as they relate to the gene TBXA2R. Furthermore, this assay endpoint can be referred to as a primary readout, because the performed assay has only produced 1 assay endpoint. To generalize the intended target to other relatable targets, this assay endpoint is annotated to the gpcr intended target family, where the subfamily is rhodopsin-like receptor.\nBinding assays used specific radioligands (tritiated, iodinated) with non-radioactive competitive displacement ligands in agonist or antagonist protocols (as indicated) and various reference compounds and inhibitors to titrate specific binding to receptors and transporters. Most enzyme assays (CYPs, kinases, phosphatases, proteases, HDACs) used recombinant protein and specific substrates (fluorescence mostly, some colorimetric and radioactive) and inhibitors, followed by a biochemical separation of substrate and product. All assays for the biochemical HTS were initially run in duplicate at a single concentration (10 uM for CYP450 assays and 25 uM for all others). […] Each assay was run with positive and negative controls, and concurrent controls on every plate. The follow-up (secondary) screen tested active chemical-pairs in concentration series, as well as a few additional assays not tested in the primary screen, some selected negative inactives, and several cases re-run in the concentration series for confirmatory purposes."}
{"smiles": "CCNc1nc(NC(C)(C)C)nc(SC)n1", "outcome": "inactive"}
{"smiles": "C=C(C)C(=O)[O][Sn]([CH2]CCC)([CH2]CCC)[CH2]CCC", "AC50": "5.96 µM (active)"}
{"smiles": "CC(=O)[O][Hg][c]1ccccc1", "AC50": "5.62 µM (active)"}
{"smiles": "CCCCCCCCC(=O)NCc1ccc(O)c(OC)c1", "outcome": "inactive"}
{"smiles": "CC(C)(C)CC(C)(C)c1ccc(O)cc1", "AC50": "43.7 µM (active)"}
{"smiles": "N#CCc1ccc(Cl)cc1", "outcome": "inactive"}
{"smiles": "CCSC(C)CC1CC(=O)C(C(CC)=NOC/C=C/Cl)=C(O)C1", "note": "(stereo unspecified)", "AC50": "3.42 µM (active)"}
{"smiles": "COc1ccc(OC)c(C=O)c1", "outcome": "inactive"}
{"smiles": "COP(=S)(OC)Oc1ccc(Sc2ccc(OP(=S)(OC)OC)cc2)cc1", "AC50": "25 µM (active)"}
{"smiles": "O=C(O)C(F)(F)C(F)(F)C(F)(F)C(F)(F)C(F)(F)C(F)(F)C(F)(F)C(F)(F)C(F)(F)C(F)(F)F", "outcome": "inactive"}
{"smiles": "C(=NC1CCCCC1)=NC1CCCCC1", "AC50": "2.87 µM (active)"}
